In article PMC9838217, “Structure of SALL4 zinc finger domain reveals link between AT-rich DNA binding and Okihiro syndrome”:
Substitutions are numbered along the chain they refer to.

Molecular target: T1, SALL4 ZFC4 WT (HT-SELEX) (Mus musculus, UniProt Q8BX22 870-940)
T1 sequence: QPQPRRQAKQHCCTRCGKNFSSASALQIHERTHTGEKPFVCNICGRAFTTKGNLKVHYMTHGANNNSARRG
Assay: HT-SELEX; high values mean tight binding
Conditions: protein: recombinant; vector His6-GST; dsDNA, one strand shown
Method in brief: (§1)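 Purified recombinant mouse SALL4 zinc finger cluster 4 (residues 870–940, 1 µg) and library DNA (1.5 µg first cycle, 200 ng later) were incubated for 10 min at room temperature in 100 µl of 10 mM Tris–HCl pH 7.5, 50 mM NaCl, poly(dI-dC) and DTT. After Ni2+ bead capture and up to 6 triplicate cycles of selection, DNA was MiSeq-sequenced and scanned for 6-mers. Binding signal is the fold change in each canonical k-mer's read fraction relative to the initial random library.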

| Sequence | binding signal [fold-change vs cycle 0] |
| --- | --- |
| CAGGAG | 0.48 ± 0.0178 |
| AGTGAC | 0.776 ± 0.012 |
| GACGGA | 0.372 ± 0.0168 |
| AATATG | 2.8 ± 0.213 |
| ATATAT | 5.74 ± 0.718 |
| GAAGCC | 0.311 ± 0.0191 |
| TCTTCA | 1.42 ± 0.033 |
| GGACTA | 0.732 ± 0.0464 |
| CTCAAC | 0.775 ± 0.0132 |
| AATTGT | 1.82 ± 0.0686 |
| AACGTC | 0.624 ± 0.0116 |
| AGAAAT | 2.29 ± 0.182 |
| ACTACA | 1.29 ± 0.0616 |
| GTAAAA | 1.69 ± 0.0918 |
| AGGGAC | 0.483 ± 0.0313 |
| CCGATA | 0.671 ± 0.053 |
| AGTCTG | 0.76 ± 0.0287 |
| TCCCGA | 0.394 ± 0.0144 |
| ACTACG | 0.659 ± 0.026 |
| ATGATA | 2.72 ± 0.227 |

| Sequence | binding signal [fold-change vs cycle 0] |
| --- | --- |
| CCTGAA | 0.792 ± 0.0306 |
| ATACAA | 2 ± 0.0726 |
| GATAGA | 1.32 ± 0.045 |
| CGTCCA | 0.318 ± 0.0103 |
| AAGACG | 0.635 ± 0.0182 |
| AAAGAG | 1.26 ± 0.0407 |
| CCAATC | 0.76 ± 0.0281 |
| ATCTAG | 1.35 ± 0.0842 |
| CTATTC | 1.3 ± 0.0236 |
| TCACAA | 1.2 ± 0.0727 |
| AGGCAG | 0.306 ± 0.00652 |
| AGGTTA | 1.49 ± 0.0813 |
| TGCAAA | 1 ± 0.0674 |
| CCATGA | 0.874 ± 0.0255 |
| CGTTGA | 0.664 ± 0.053 |
| AACGCT | 0.549 ± 0.0698 |
| AAAGTT | 1.85 ± 0.124 |
| GAACAC | 0.766 ± 0.0374 |
| CACTAG | 0.821 ± 0.0388 |
| ATTCGA | 1.07 ± 0.0464 |

Molecular target: T2, SALL4 ZFC4 R900W (HT-SELEX) (Mus musculus, UniProt Q8BX22 870-940, R900W)
T2 sequence: T1 sequence with R31W
Assay: HT-SELEX; high values mean tight binding
Conditions: protein: recombinant; vector His6-GST; dsDNA, one strand shown
Method in brief: as §1

| Sequence | binding signal [fold-change vs cycle 0] |
| --- | --- |
| CAGGAG | 0.596 ± 0.041 |
| AGTGAC | 0.91 ± 0.0317 |
| GACGGA | 0.427 ± 0.0141 |
| AATATG | 1.83 ± 0.0804 |
| ATATAT | 2.51 ± 0.217 |
| GAAGCC | 0.3714 ± 0.00344 |
| TCTTCA | 1.6 ± 0.094 |
| GGACTA | 0.855 ± 0.0609 |
| CTCAAC | 0.9089 ± 0.00888 |
| AATTGT | 1.81 ± 0.0917 |
| AACGTC | 0.722 ± 0.0138 |
| AGAAAT | 2.02 ± 0.161 |
| ACTACA | 1.42 ± 0.0632 |
| GTAAAA | 1.73 ± 0.0898 |
| AGGGAC | 0.559 ± 0.0327 |
| CCGATA | 0.717 ± 0.0449 |
| AGTCTG | 0.869 ± 0.0157 |
| TCCCGA | 0.445 ± 0.019 |
| ACTACG | 0.728 ± 0.025 |
| ATGATA | 2.14 ± 0.0867 |

| Sequence | binding signal [fold-change vs cycle 0] |
| --- | --- |
| CCTGAA | 0.933 ± 0.0447 |
| ATACAA | 1.98 ± 0.0733 |
| GATAGA | 1.46 ± 0.0749 |
| CGTCCA | 0.381 ± 0.0253 |
| AAGACG | 0.735 ± 0.023 |
| AAAGAG | 1.46 ± 0.0773 |
| CCAATC | 0.854 ± 0.0448 |
| ATCTAG | 1.48 ± 0.0373 |
| CTATTC | 1.46 ± 0.0185 |
| TCACAA | 1.32 ± 0.0623 |
| AGGCAG | 0.366 ± 0.0295 |
| AGGTTA | 1.57 ± 0.127 |
| TGCAAA | 0.975 ± 0.0411 |
| CCATGA | 0.938 ± 0.011 |
| CGTTGA | 0.763 ± 0.00493 |
| AACGCT | 0.603 ± 0.0229 |
| AAAGTT | 1.9 ± 0.107 |
| GAACAC | 0.901 ± 0.0255 |
| CACTAG | 0.968 ± 0.0358 |
| ATTCGA | 1.15 ± 0.0515 |

Molecular target: T3, SALL4 ZFC4 G921D (HT-SELEX) (Mus musculus, UniProt Q8BX22 870-940, G921D)
T3 sequence: T1 sequence with G52D
Assay: HT-SELEX; high values mean tight binding
Conditions: protein: recombinant; vector His6-GST; dsDNA, one strand shown
Method in brief: as §1

| Sequence | binding signal [fold-change vs cycle 0] |
| --- | --- |
| CAGGAG | 0.676 ± 0.0293 |
| AGTGAC | 0.973 ± 0.0424 |
| GACGGA | 0.545 ± 0.0666 |
| AATATG | 1.66 ± 0.102 |
| ATATAT | 2.2 ± 0.291 |
| GAAGCC | 0.514 ± 0.0635 |
| TCTTCA | 1.48 ± 0.131 |
| GGACTA | 0.897 ± 0.0585 |
| CTCAAC | 0.928 ± 0.0107 |
| AATTGT | 1.66 ± 0.114 |
| AACGTC | 0.813 ± 0.0314 |
| AGAAAT | 1.78 ± 0.161 |
| ACTACA | 1.34 ± 0.0704 |
| GTAAAA | 1.53 ± 0.125 |
| AGGGAC | 0.674 ± 0.0751 |
| CCGATA | 0.816 ± 0.0546 |
| AGTCTG | 0.92 ± 0.0107 |
| TCCCGA | 0.562 ± 0.0681 |
| ACTACG | 0.821 ± 0.0676 |
| ATGATA | 1.86 ± 0.153 |

| Sequence | binding signal [fold-change vs cycle 0] |
| --- | --- |
| CCTGAA | 0.951 ± 0.0276 |
| ATACAA | 1.76 ± 0.0991 |
| GATAGA | 1.38 ± 0.128 |
| CGTCCA | 0.504 ± 0.0811 |
| AAGACG | 0.815 ± 0.0404 |
| AAAGAG | 1.33 ± 0.0951 |
| CCAATC | 0.933 ± 0.0316 |
| ATCTAG | 1.41 ± 0.108 |
| CTATTC | 1.39 ± 0.0918 |
| TCACAA | 1.29 ± 0.11 |
| AGGCAG | 0.484 ± 0.0834 |
| AGGTTA | 1.44 ± 0.162 |
| TGCAAA | 1.03 ± 0.0183 |
| CCATGA | 1.01 ± 0.0502 |
| CGTTGA | 0.839 ± 0.0136 |
| AACGCT | 0.738 ± 0.0676 |
| AAAGTT | 1.7 ± 0.189 |
| GAACAC | 0.932 ± 0.0461 |
| CACTAG | 0.987 ± 0.027 |
| ATTCGA | 1.2 ± 0.0363 |
